Screening data from PubChem BioAssay.
CHX counter: affects cycloheximide protein synthesis inhibition readout, counter-screen | cell reporter, cycloheximide protein synthesis inhibition counterscreen | max response, % | AID 2314 | hit rate 12% among 300,000; in the data active = max response mostly above about 13%, no sharp cut-off; inactive = mostly below about 14%; also: read at 38.3 µM for the half of the compounds with a filed dose; 0% is about no effect
LmPK inh: blocks Leishmania mexicana pyruvate kinase activity | Q27686 | purified LmPK, Kinase-Glo ATP luminescence, 1 h | Potency, µM (titrated, usually from 57.5 µM), for the others: at the top dose activity change, negative = inhibition, hits mostly inhibitors | hit rate 0.37% among 290,000; also: potency is read from the fitted curve at half-maximal effect; % is scaled to controls: 0 for no effect and ±100 for the full control effect
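Purified LmPK (0.1 nM) with 0.5 mM PEP and 0.1 mM ADP in imidazole buffer pH 7.2 with MgCl2/KCl, 1 h at room temperature. ATP formed was read by luciferase luminescence and normalized to no-enzyme and uninhibited controls.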
Shiga inhibitor: Shiga toxin inhibition; inhibition, % at 38.7 µM; hit rate 9.2% among 290,000; Vero cells, Shiga toxin protein synthesis inhibition reporter; in the data active = inhibition mostly above about 28%, no sharp cut-off; inactive = mostly below about 43%; also: 0% is about no effect
FBPA Giardia inh: Giardia lamblia aldolase inhibition; A8B2U2; purified Giardia FBPA; Potency, µM (titrated, usually from 59.6 µM), for inactives: at the highest dose activity, negative = inhibition, actives largely listed as inhibitors; hit rate 0.71% among 290,000; AID 2451; also: potency is read from the fitted curve at half-maximal effect; % is scaled to controls: 0 for no effect and ±100 for the full control effect; nearly all actives have a fitted effect of over 55% in size
Target sequence (A8B2U2 whole entry, looked up): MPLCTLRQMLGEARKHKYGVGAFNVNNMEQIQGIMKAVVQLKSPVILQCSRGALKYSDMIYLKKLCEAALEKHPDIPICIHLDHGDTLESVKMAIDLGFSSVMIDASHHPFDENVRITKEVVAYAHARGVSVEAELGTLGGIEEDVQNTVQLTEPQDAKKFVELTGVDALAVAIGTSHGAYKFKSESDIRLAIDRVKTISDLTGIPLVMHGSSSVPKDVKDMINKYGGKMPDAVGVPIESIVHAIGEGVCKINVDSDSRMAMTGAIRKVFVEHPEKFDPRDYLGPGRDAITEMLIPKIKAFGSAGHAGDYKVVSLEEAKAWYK
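Giardia FBPA (40 nM reagent) was preincubated 10 min at RT with compound (up to 57.5 uM final), then substrate plus GAPDH/TPI/NAD/arsenate coupling system with diaphorase/resazurin was added; resorufin fluorescence (525/598 nm) was read after 20 min.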
Tb PYK inh: blocks Trypanosoma brucei pyruvate kinase | TbPYK enzyme, Kinase-Glo Plus ATP luminescence, 45 min | Q57TT1 | AID 624173 | Potency, µM (series often up to 76.8 µM), inactives show top-dose activity, negative = inhibition, actives largely listed as inhibitors | hit rate 0.12% among 410,000; also: potency is read from the fitted curve at half-maximal effect; % is scaled to controls: 0 for no effect and ±100 for the full control effect; nearly all actives have a fitted effect of over 50% in size
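Readout: single end-point luminescence (Kinase-Glo Plus, 10 min). Reaction conditions were TbPYK/substrate plus 130 uM ADP, 45 min at RT, pH 7.2 TEA buffer. No-enzyme wells served as controls, and data were normalized before concentration-response fitting.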
RE007 growth inh: less growth of the S. pombe RE007 Vpr strain; S. pombe RE007 Vpr strain, BacTiter-Glo ATP luminescence, 24 h; Potency, µM (doses to about 92.2 µM), for inactives: at the highest dose activity change, negative = less growth, most hits filed as inhibitors; hit rate 0.21% among 360,000; active = well fitted falling curve with a large enough effect; inconclusive = small, poorly fitted or top-dose-only effect; inactive = no such curve, though single readings can be large or run the other way; also: potency is read from the fitted curve at half-maximal effect; % is scaled to controls: 0 for no effect and ±100 for the full control effect; nearly all actives have a fitted effect of over 50% in size
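Fission yeast RE007 carrying one integrated HIV-1 vpr copy, seeded at OD 0.01 in PMG+AL medium with 23 nL pinned compound. Grown 24 h at 30 degrees; viability read by BacTiter-Glo luminescence after 5 min.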
Numbers without * were called inactive; ? = inconclusive; nt = no result given; [ ] = dose if it differs, or a comment. The full list was thinned out, with hits kept by preference. Unless noted, calls follow the shape of the dose curve; as a rule, active = well fitted curve in the direction sought with a large enough effect; inconclusive = small, poorly fitted or top-dose-only effect, or another doubt; inactive = no such curve, though single readings can be large; an effect the other way counts as inactive or inconclusive.

SMILES | CHX counter | LmPK inh | Shiga inhibitor | FBPA Giardia inh | Tb PYK inh | RE007 growth inh
CC(C)(C)c1ccc(OCC(=O)O)cc1 | -3 | 1% | -17 | 6% | 5% | 3%
CN(C)CCN(C(=O)c1ccc(C(=O)c2ccccc2)cc1)c1nc2cc3c(cc2s1)OCCO3 | 36* | 7% | 81* | -18% | 1% | -11%
CCN(Cc1ccncc1)C(=O)c1cc(COc2ccc(F)cc2Cl)on1 | -3 | -15% | -17 | nt | -11% | -11%
CN(C)S(=O)(=O)c1ccc2nc(NC(=O)c3cccnc3)sc2c1 | 29* | -6% | 107* | 0% | -16% | 0%
Nc1nc2c(nc(Br)n2C2O[C@H]3COP(=O)(O)O[C@@H]3C2O)c(=O)[nH]1 (stereo partly specified) | nt | nt | nt | -1% | nt | nt
CC(N)Cc1c[nH]c2ccc(O)cc12 (stereo unspecified) | nt | nt | nt | 4µM* | -2% | -10%
Cn1cc([N+](=O)[O-])c(C(=O)Nc2ccc(-c3nc4ccccc4[nH]3)cc2)n1 | 32* | 3% | -3 | 3% | 2% | -24%
O=S1(=O)C=C(SCCN2CCCCC2)c2ccccc21 | 26* | 1% | 37* | 2% | 5% | ?
COc1cc(OC)c(C(=O)Nc2cccnc2)cc1OC | -2 | -7% | 19 | -3% | -15% | -11%
OC(COc1ccc2cc(Br)ccc2c1)CN1CCOCC1 (stereo unspecified) | 11 | 0% | 37* | 0% | 1% | ?
Cc1cccn2c(=O)c3cc(C(=O)NCC4CCCO4)c(=N)n(C4CCCC4)c3nc12 (stereo unspecified) | -3 | 5% | -4 | 0% | -9% | -4%
CCOC(=O)c1cc(-c2ccc(F)cc2)n(CCC(=O)Nc2ccccc2OC)c1C | nt | nt | nt | nt | 8%[15.4 µM] | nt
O=C(Cc1cccs1)Nc1ccc(NC(=O)c2ccco2)cc1 | 24* | -1% | 60* | -4% | -4% | 12%
COc1ccccc1N=Nc1nc(-c2ccccc2)c(-c2ccccc2)[nH]1 | 12* | -3% | -1 | 14% | -4% | 1%
O=C(Nc1ccncc1)c1cccn(Cc2ccccc2)c1=O | 10 | 3% | 16 | 2% | 3% | 5%
CCOc1ccc(-c2cc(C(=O)NN)[nH]n2)cc1 | 43* | -3% | 44* | 4% | -8% | 20%
Cc1cccc(C(=O)Nc2cccc(C(=O)N/N=C/c3ccccn3)c2)c1 | 13* | -10% | 19 | 6% | -7% | 32%
O=C(c1cc2ccccc2o1)N1CCOCC1 | nt | nt | nt | nt | -2% | 1%
O=C(NC1CC1)c1ccc(N2CCCCC2)c([N+](=O)[O-])c1 | 17* | -6% | 79* | nt | -1% | 18%
Cc1c(C(=O)NCc2ccc(Cl)c(Cl)c2)sc(=O)n1Cc1ccc(C(=O)N(C)C)cc1 | nt | nt | nt | nt | -1% | 6%[18.4 µM]
CCOc1ccc2nc(Cl)c(/C=C/C(=O)c3ccco3)cc2c1 | 16 | 1% | 26 | -15% | 4% | -18%
O=C(Nc1ccccc1)C1=C[C@H](C2CCCCC2)C[C@H](OCc2ccc(CO)cc2)O1 | 43* | 4% | 55* | -12% | 1% | -6%
CN1N=C2c3ccccc3CCC2C1c1ccc(C(F)(F)F)cc1 (stereo unspecified) | 2 | 6% | 27 | 0% | -2% | -7%
COc1cc(C(=O)OCCCN2CCOCC2)ccc1O | 17* | 6% | 16 | 2% | 4% | 2%
c1ccc(CNc2ncnc3c2cnn3-c2ccccc2)cc1 | 13* | 7% | 45 | -4% | -9% | -2%
O=S1(=O)C[C@H](N2CCN(CC3CC3)CC2)[C@@H](COCc2ccccc2)N1 | nt | nt | nt | nt | 3% | -14%
COc1ccc(/C(N)=N/OC(=O)C2CCCCC2)cc1OC | 50* | -5% | 78* | nt | -2% | -27%
COc1ccc(CCNC(=O)C2CCCN(c3nn4c(=O)cc(C)nc4s3)C2)cc1OC (stereo unspecified) | 2 | -1% | 7 | -8% | 6% | 9%
